In all, about 48,000 compounds went through this assay and about 13,000 (27%) showed an effect of 50% or more. The list shows a part of the results.

The text below walks through data of ChEMBL document CHEMBL3988442, “University of Dundee, Small-Polar-MMV Screening Library” (2021).

The test system of this test is Wolbachia pipientis. The test is described as follows: Anti-Wolbachia Cell-Based Screen. In kind it is functional. The arrangement: scale not given: in the data most compounds retested in dose-response had high values. Conditions: 5 µM.
Take `Cc1nsc(NC(=O)NC2CCN(C)CC2)n1`: the “Percent Effect” value is reported as -30.6%.
As to `Cc1noc(-c2cccnc2N(C)Cc2cc(C)on2)n1`, the “Percent Effect” value came out at 2.996%.
As to `Cc1ccc(OCC(C)NS(C)(=O)=O)cc1` (stereo unspecified), the “Percent Effect” value is reported as 1.319%.
Regarding `COCC(NC(=O)NCc1cccc(C#N)c1)c1ccco1` (stereo unspecified), the “Percent Effect” value is given as -16.03%.
Next, `Cc1ccc(C)c(CN2C[C@H]3CC[C@@H]2CN(C(=O)c2cccnc2)C3)c1`: 3.177%.
For `Nc1nc2c(c(NCc3cnc4c(c3)CCC4)n1)CCNC2`, the “Percent Effect” value is listed as 77.65%.
As to `CNC(=O)c1nc2c(s1)CCN(C(=O)c1ccc(OC)cc1)CC2`, the “Percent Effect” value amounted to -5.332%.
With `O=C(NCC1CC(=O)N(CCc2ccccc2)C1)c1ccon1` (stereo unspecified), the “Percent Effect” value was 4.92%.
As for `O=C(NC1CC1)C1CN(C(=O)c2cnccn2)C1`, the “Percent Effect” value is reported as -10.02%.
The value for `Cc1ccc(C(=O)N2CC(c3cccnc3)C2)cc1N1CCNC1=O` was -5.741%.
`Cc1cc(C)nc(N2CCN(Cc3cc4n(n3)CCNC4)CC2)n1`: the “Percent Effect” value was 3.043%.
Next, `COc1ccc(C(CNC(=O)c2cnc(C)cn2)N2CCOCC2)cc1` (stereo unspecified): 15.25%; `CNC(=O)CN1CC[C@H]2CN(C(=O)c3ccccc3C)C[C@H]2C1.O=C(O)C(F)(F)F`: 117.7%; `CC(C)n1ccnc1C1CCN(C(=O)c2cc[nH]n2)CC1`: 7.968%.
`CC(C)c1nnc2n1CCN(C(=O)CN(C)Cc1ccccc1)C2`: the “Percent Effect” value is reported as 95.98%.
On to `CC(c1ccon1)N(C)C(=O)C1CCN(C2CCCCC2)CC1` (stereo unspecified), for which the “Percent Effect” value is -1.584%.
As for `O=C(CCc1ccncc1)NCCOc1ncc(Cl)cc1Cl`, the “Percent Effect” value was determined as -8.284%.
`Cc1ccc(OCC(=O)NS(=O)(=O)c2c(C)noc2C)cc1C`: the “Percent Effect” value came to 20.27%.
Regarding `COc1ccc(CCNC(=O)NC2CCCC2)cc1OC`, the “Percent Effect” value is recorded as 1.175%.
With `CCN(CC)C1COc2c(cc(Br)c(C)c2Br)C1=O` (stereo unspecified), the “Percent Effect” value is listed as 114.2%.
As for `CCC1CN(C(=O)c2ccc(O)cn2)CCC(=O)N1Cc1ccccc1` (stereo unspecified), the “Percent Effect” value is -29.96%.
`Cc1nnc2ccc(N3CCN(CCc4ccccn4)CC3)nn12`: the “Percent Effect” value turned out to be 75.62%.
Turning to `O=C(O)c1cccc(CC2CCN(c3ncccn3)CC2)c1`, the “Percent Effect” value stood at -1.664%.
The value for `Cc1cc(C)n(CCCN(C)C(=O)CN2CC3(CCNCC3)OC2=O)n1` was -7.554%; that for `CCn1cc(CN(C)c2nc(C)c3ccc(S(C)(=O)=O)cc3n2)cn1` was -19.68%.
`COc1cccc2ccc(CN3CCN(c4ccncc4)CC3)nc12`: the “Percent Effect” value is on record as 12.14%.
The value for `CNC(=O)Cn1nnc(-c2cc3ccccc3o2)n1` was -5.513%; that for `CN(C)C(=O)c1cccn1-c1ccc2c(c1)OCCO2` was 99.12%; that for `CC(C)N1CCc2ncn(C(C)C)c2C1C(=O)N1CCN(C)CC1` (stereo unspecified) was -12.1%.
Consider `COC(=O)c1sccc1S(=O)(=O)NCCc1ccoc1`, for which the “Percent Effect” value is given as -8.727%.
Consider `c1ccc(CCN2CCCC(Cn3ccnc3)C2)cc1` (stereo unspecified), for which the “Percent Effect” value is recorded as -0.01768%.
In the case of `CC(C)(C)CCCC(=O)NS(=O)(=O)CC1CC1`, the “Percent Effect” value is -9.167%.
Next, `CCn1cc(-c2cc(C(F)F)n3nc(CCC(=O)O)nc3n2)cn1`: 98.47%.
Next, `CS(=O)(=O)NC[C@H]1OC[C@@H]2CCN(Cc3ccc(F)cc3)C[C@@H]21.O=C(O)C(F)(F)F`: -22.2%; `O=C(NCCc1ccsc1)Nc1cccnc1N1CCCC1`: 0.6987%; `OCc1c(Cl)ncn1-c1ccc(F)cc1`: 124.8%.
Next, `Cc1ccoc1C(=O)N1C[C@@H](N2CCN(C)CC2)[C@H]2OCCC[C@H]21.O=C(O)C(F)(F)F.O=C(O)C(F)(F)F`: -7.066%.
Regarding `COCCN1CCO[C@@H]2CN(Cc3cc(OC)cc(OC)c3)C[C@@H]2C1.O=C(O)C(F)(F)F.O=C(O)C(F)(F)F`, the “Percent Effect” value was 4.168%.
In the case of `Cc1nnc(N2CCC(CN(C)C(C)C)CC2)c(C#N)c1C`, the “Percent Effect” value is 6.063%.
As to `COc1cc2[nH]c(=O)c(CN3CCCC(CO)C3)cc2c(OC)c1OC` (stereo unspecified), the “Percent Effect” value stood at 1.788%.
As to `CCS(=O)(=O)N1C[C@@H](O)[C@H](N(C)Cc2ccc(F)cc2)C1`, the “Percent Effect” value was determined as 127.5%.
`Cc1ccc(CC(=O)N2CCn3cc(Cn4cncn4)nc3C2)cc1`: the “Percent Effect” value was 8.244%.
In the case of `O=C(Nc1cnc2n1CCCC2)c1cccc(-n2cnnc2)c1`, the “Percent Effect” value is listed as -1.722%.
For the compound `COCc1noc(-c2nn(-c3ccc(F)cc3)c3c2CCC3)n1`, the “Percent Effect” value is -5.396%.
The value for `CC(=O)NC(C(=O)N(C)Cc1nnc2n1CCC2)C(C)C` (stereo unspecified) was 2.941%; that for `COCC1CN(C(=O)Cc2cccs2)Cc2c1cnn2C` (stereo unspecified) was -7.933%.
The value for `CCc1cc(NCCc2ccc(O)cc2)n2nccc2n1` was 12.11%; that for `CCOc1cc(CNc2cc(-c3nc(C)no3)ccn2)ccc1OC` was -0.8232%; that for `Fc1cc(CN2CCOC3(CCOCC3)C2)ccc1OC(F)F` was -0.1745%.
Regarding `CC(CCSc1ccccc1)N1CCCN(C(N)=O)CC1` (stereo unspecified), the “Percent Effect” value came to 1.732%.
In the case of `CN(C)CC(=O)N1CCC2(CC1)COC(COc1ccccn1)C2.O=C(O)C(F)(F)F.O=C(O)C(F)(F)F` (stereo unspecified), the “Percent Effect” value is on record as 11.11%.
As for `O=C(Cc1cccc(F)c1F)NS(=O)(=O)c1ccc(Cl)cn1`, the “Percent Effect” value was 3.295%.
Next, `CC(C)CNC(=O)Nc1ccc(CN2CCOC2=O)cc1`: -13.36%.
Consider `Cc1ccc(OC2(C(=O)O)CCN(C/C=C/c3ccco3)CC2)cc1`, for which the “Percent Effect” value was -1.713%.
Next, `O=C1CC(N(C(=O)Cc2csc(-c3ccccc3)n2)C2CC2)C(=O)N1` (stereo unspecified): 1.029%.
With `CN1CCN(Cc2cnc3n2CCN(C(=O)c2ccncc2)C3)CC1`, the “Percent Effect” value turned out to be 9.234%.
Regarding `Cn1nc(C#N)c2c1CN(C(=O)c1cccnc1)CCC2.O=C(O)C(F)(F)F`, the “Percent Effect” value is given as 29.43%.
In the case of `O=C(O)Cc1cnc(-c2c(Cl)cccc2Cl)s1`, the “Percent Effect” value came to 122.5%.
In the case of `CS(=O)(=O)N1CCC(c2nnc(CN3CCCC3)n2C2CC2)CC1`, the “Percent Effect” value was -12.66%.
In the case of `O=C(NCC1(c2ccc(F)cc2)CCC1)N1CCC2(C1)OCCO2`, the “Percent Effect” value amounted to -19.46%.
As to `CC(C)COCCCNC(=O)NC(C)c1ccc(-n2cncn2)cc1` (stereo unspecified), the “Percent Effect” value is recorded as -8.242%.
In the case of `CC(C)N1CC[C@H](c2nc3ccc(C(F)(F)F)cc3[nH]2)C1`, the “Percent Effect” value is listed as -4.029%.
Next, `CCN1CCC2(CC1)CC(NC(=O)c1ccnnc1)c1ccccc12.O=C(O)C(F)(F)F` (stereo unspecified): -6.669%; `COCC1CCCN(CCCc2cccc(OC)c2)C1` (stereo unspecified): 6.457%.
As for `CC1COC2(CCN(C(=O)Cc3ccncc3)CC2)C1.O=C(O)C(F)(F)F` (stereo unspecified), the “Percent Effect” value was found to be 99.32%.
For `COc1cc2c(cc1OC)S(=O)(=O)N(Cc1cc(C)on1)C2=O`, the “Percent Effect” value is given as -6.413%.
Regarding `O=C(Nc1ccccc1)N1CCC2(CC(=O)N(c3ccsc3)C2)C1` (stereo unspecified), the “Percent Effect” value came to 106%.
Regarding `Cc1cc(C)nc(N2CC=C[C@H]2C(=O)NCc2ccc3c(c2)OCO3)n1`, the “Percent Effect” value was 114.7%.
With `COc1cc(CN2CCCC(Nc3cccc(F)c3)C2)cc(OC)c1O` (stereo unspecified), the “Percent Effect” value was 11.19%.
Next, `O=C(NCCc1ccc(Cl)s1)NCc1nnc2n1CCC2`: 3.587%; `CC(=O)N1CC2C[C@]2(NC(=O)c2ccco2)C1` (stereo partly specified): -12.88%; `Cc1ccc(C(=O)N2C[C@@H](N3CCN(C)CC3)[C@H]3OCCC[C@H]32)cn1`: 115.4%.
Turning to `CCC(=O)c1ccc(OCC(=O)N2CCNCC2C(=O)NC2CC2)cc1` (stereo unspecified), the “Percent Effect” value is -8.081%.
As for `CN(C)S(=O)(=O)NCc1cccnc1Oc1ccccc1`, the “Percent Effect” value was -16.22%.
Turning to `O=C(c1ccc2cccnc2n1)N(Cc1ccsc1)CC1CCCO1` (stereo unspecified), the “Percent Effect” value is recorded as -29.46%.
With `CC(C)c1nnc(NC(=O)N2CCN(C)CC2c2ccccc2)s1` (stereo unspecified), the “Percent Effect” value is recorded as 2.354%.
Regarding `NCCC1CN(Cc2cnc3c(-c4ccccc4)cnn3c2)CCO1` (stereo unspecified), the “Percent Effect” value is listed as 4.404%.
The value for `O=C([C@@H]1CCO[C@@H]2CCN(CC3CCOCC3)C[C@H]21)N1CCCC1` was -12.21%; that for `CCC(C)(NCC(=O)NC(C)C)c1nccs1` (stereo unspecified) was -10.98%.
As for `CN1CC2(CCN(CCOCCO)CC2)CC(c2ccccc2)C1=O` (stereo unspecified), the “Percent Effect” value was -8.792%.
Next, `Nc1cc(CCC2CN(Cc3ccc4c(c3)OCCO4)CCO2)ccn1` (stereo unspecified): 90.24%; `CN(C)CCNC(=O)c1ccc(OC2CCN(C3CCC3)CC2)c(Cl)c1`: -4.706%.
Turning to `O=C(NCCN1CCOCC1)c1cc(-c2ccc3c(c2)CCO3)n[nH]1`, the “Percent Effect” value is recorded as 2.601%.
Next, `CCn1cc(-c2nn3c(C(F)(F)F)nnc3s2)cn1`: 71.37%; `O=C(Cc1ccc(F)cc1)NS(=O)(=O)c1ccc(F)c(F)c1`: -8.123%; `Cc1ccc(N2CCCC(NCc3ccccn3)C2)nn1` (stereo unspecified): 95.9%.
The value for `Cc1csc(C2CCCN(C(=O)c3cnn4ccc(C)nc34)C2)n1` (stereo unspecified) was -3.808%; that for `CSc1nccc(N2CCN(C)C3(CCC(=O)N(CC4CC4)CC3)C2)n1` (stereo unspecified) was -14.1%.
The value for `COc1ccc2nc(NC(=O)c3c(C(=O)O)cnn3C)sc2c1` was 107.5%.
Regarding `COC1CCN(CCNC(=O)NC(C)c2cccc(Cl)c2)CC1` (stereo unspecified), the “Percent Effect” value worked out at 14.59%.
The value for `CC1CN(Cc2cccnc2)CCN1c1ccc2nncn2n1` (stereo unspecified) was 111.3%; that for `CCS(=O)(=O)NC1CCCN(Cc2ccn(C)c(=O)c2)C1` (stereo unspecified) was 5.979%; that for `COC1CN(C(=O)Cc2cccs2)CCC(=O)N(C)c2ccccc21` (stereo unspecified) was 113.3%.
Next, `CC1c2ncc(CN3CCN(C)CC3)n2CCN1Cc1ccsc1.O=C(O)C(F)(F)F.O=C(O)C(F)(F)F.O=C(O)C(F)(F)F` (stereo unspecified): 104.7%.
Consider `Cc1nc2c(c(=O)n1C)CN(C(=O)C1CCCN(C3CCCC3)C1)C2` (stereo unspecified), for which the “Percent Effect” value is -4.359%.
For `CCC1CN(CCC(=O)N(C)C)CCN1CCOC` (stereo unspecified), the “Percent Effect” value was -4.079%.
With `O=C(c1cnn(-c2ccccc2F)c1)N1CCN(CCO)CC1`, the “Percent Effect” value is on record as -7.046%.
Regarding `CC[C@@H]1N(Cc2nccs2)CCC[C@]12CCC(=O)N2C.O=C(O)C(F)(F)F`, the “Percent Effect” value came out at 109.2%.
On to `COCCN1CCC(CNc2nc3ccccc3o2)CC1`, for which the “Percent Effect” value was 8.013%.
Next, `O=C1NCC2(CCCN(C(=O)c3ccc4c(c3)CCO4)C2)O1` (stereo unspecified): 16.66%; `CC(=O)N1CCCC1c1cccc(Oc2ccccc2F)n1` (stereo unspecified): 150.9%; `Cc1cc(CN2CCN(S(C)(=O)=O)CC(C(=O)N(C)C)C2)no1` (stereo unspecified): 130.4%.
For the compound `CCn1cc(-c2cc(C(F)F)n3nc(CC(=O)O)nc3n2)cn1`, the “Percent Effect” value was found to be 108.3%.
Consider `N#Cc1cccnc1N1CCCC(CO)(Cc2cccc(Cl)c2)C1` (stereo unspecified), for which the “Percent Effect” value turned out to be -4.475%.
Next, `Cc1cc(CNC(=O)CCc2ccc(S(N)(=O)=O)cc2)no1`: -2.333%; `O=C(NCCN1CCOCC1)c1ccc(-n2ccc3ccccc32)s1`: -14.37%.
